Source: PubChem
Hits are enriched below; roughly 3.5% of the tested compounds scored in any of these assays.
GPR151 ag: activators of human GPR151, primary screen, cell-based, PathHunter beta-arrestin, luminescence; G-protein coupled receptor 151 (Homo sapiens), Q8TDV0; activation, % at 11.2 µM; AID 1508602, 2020; 650,000 tested, 1% active; PathHunter beta-arrestin GPR151 cells; in the data active means activation above about 4.9%
MITF primary: MITF inhibitors, primary screen, biochemical, AlphaScreen, human. Microphthalmia-associated transcription factor (Homo sapiens), O75030. AlphaScreen MITF homodimerization, bead proximity signal. inhibition, % at 2.6 µM. 650,000 tested, 0.91% active. AID 1259374, 2018; in the data active means inhibition above about 50%
Target sequence (O75030 whole entry, looked up): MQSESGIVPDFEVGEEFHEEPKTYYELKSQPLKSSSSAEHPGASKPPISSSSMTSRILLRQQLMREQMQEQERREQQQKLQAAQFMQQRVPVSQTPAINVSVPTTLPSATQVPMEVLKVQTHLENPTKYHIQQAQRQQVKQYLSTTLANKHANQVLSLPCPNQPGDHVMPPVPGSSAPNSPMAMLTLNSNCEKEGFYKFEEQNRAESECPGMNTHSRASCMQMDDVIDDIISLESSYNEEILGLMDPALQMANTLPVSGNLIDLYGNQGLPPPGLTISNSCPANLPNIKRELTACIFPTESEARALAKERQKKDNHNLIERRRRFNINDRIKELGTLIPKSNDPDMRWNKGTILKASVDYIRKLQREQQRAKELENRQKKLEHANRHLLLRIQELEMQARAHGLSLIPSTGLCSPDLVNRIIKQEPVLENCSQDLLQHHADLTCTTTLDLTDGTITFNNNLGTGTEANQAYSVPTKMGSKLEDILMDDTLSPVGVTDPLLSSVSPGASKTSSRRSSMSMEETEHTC
FBW7 act: FBW7 E3 ligase activators, primary screen, biochemical, AlphaScreen, human; F-box/WD repeat-containing protein 7 (Homo sapiens), Q969H0; AlphaScreen FBW7–phospho-cyclin E peptide binding, activator screen; normalized activity (activation), % at 26.1 µM; 650,000 tested, 0.13% active; AID 1259310, 2017; in the data active means normalized activity above about 1.9%;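 further: purified mutant Fbw7 with reduced substrate affinity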
TEAD-YAP block: TEAD-YAP interaction inhibition, primary screen, TEAD-YAP interaction inhibitor project, luminescence, HEK-TIYL cells; 640,000 tested, 1.4% active; AID 1259422, 2018; inhibition, % at 9.12 µM; TEAD-Gal4/YAP UAS-luciferase luminescence; in the data active means inhibition above about 32%
GPR151 confirm: GPR151 activators, triplicate retest, confirmation, cell-based, PathHunter beta-arrestin, luminescence; shares compounds with GPR151 ag; GPR151 PathHunter beta-arrestin cells, 90 min; % of EA-reagent control over plate median; activation, % at 11.2 µM; 6,700 tested, under 10 active; AID 1508609, 2020;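 active means mean percent activation across replicates above the confirmation screen cutoff of 4.91%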
GPR119 counter: GPR119 activators in beta-arrestin cells, counter-screen for GPR151 activator project, cell-based, PathHunter beta-arrestin, luminescence, triplicate. AID 1508611, 2020. 90 min; 0 = compound-well median, 100 = enzyme-acceptor control. shares compounds with GPR151 ag. 6,700 tested, 0.3% active. activation, % at 11.2 µM;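 active means mean percent activation in the counterscreen above 29.09%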;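 further: counterscreen on off-target GPR119 to flag nonselective hits from the GPR151 activator screen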
Numbers stand for hits; 0 = inactive; - = no result shown; ! = not confirmed by another sample.

SMILES	GPR151 ag	MITF primary	FBW7 act	TEAD-YAP block	GPR151 confirm	GPR119 counter
O=C(NC1(c2cccc(F)c2)CCCC1)c1cccc(N2CCCCS2(=O)=O)c1	0	0	0	0	-	-
Cc1ccc(NC(=O)COc2cccc3c2CCN(Cc2cccnc2)C3=O)c(C)c1	5.4	0	0	0	0	0
CC(C)[C@H](CO)n1c(=O)[nH]c2ncc(-c3cccnc3)nc21	0	0	0	0	-	-
O=C(CCc1ccccc1)Nc1ccccc1C(=O)NCc1ccccc1	8.0	0	0	0	0	0
COc1ccc(N2C(=O)NC(=O)/C(=C\c3ccc(O)c([N+](=O)[O-])c3)C2=O)cc1	5.8	0	0	0	0	0
c1ccc(-c2ccc3cnc(Nc4ccc(-n5cnc(N6CCOCC6)n5)cc4)nc3c2)cc1	0	0	0	0	-	-
COc1ccc(CN2CCCCCC2)cc1	0	0	0	0	-	-
Cc1ccc(N=NNc2cccc([N+](=O)[O-])c2)cc1	5.9	0	0	0	0	0
O=C(CSc1nnnn1C1CCCCC1)N1CCCCC1	5.0	0	0	0	0	0
Cc1cc(/C=N/n2cnnc2)c(C)n1-c1ccc(Cl)cc1Cl	5.3	0	0	0	0	0
O=C1OC(c2ccccc2Br)=N/C1=C\c1ccc(I)cc1	5.3	0	0	0	0	0
Cc1c(N(C)S(=O)(=O)c2cc([N+](=O)[O-])ccc2Cl)c(=O)n(-c2ccccc2)n1C	0	0	0	0	-	-
COC(=O)Cc1ccc(N(Cc2ccccc2F)S(=O)(=O)c2ccc([N+](=O)[O-])cc2)cc1	0	0	0	0	-	-
NC(=O)NC1NC(=O)NC1=O (stereo not given)	5.7!	0	0	0	0	0
CCOC(=O)c1c(NC(=O)c2ccc(-c3ccccc3)cc2)sc(C)c1C	0	0	0	0	-	-
COc1cc(COc2ccc3ccc(=O)oc3c2)cc(OC)c1OC	0	0	0	0	-	-
CCOC(=O)C1=C(C)NC2=C(C(=O)C(C(=O)OCC)C(c3cccc(OC)c3)C2)C1c1ccccc1 (stereo not given)	0	0	0	0	-	-
COc1cc([N+](=O)[O-])cc2c1NC(c1cccnc1)C1CC=CC21 (stereo not given)	5.2	0	0	0	0	0
Cc1cc(NC(=O)c2ccco2)n(-c2nc3ccccc3[nH]2)n1	0	0	0	0	-	-
O=C(O)c1cccc(-n2cc(-c3cc(F)cc(F)c3)cn2)c1	7.2	0	0	0	0	0
CC[n+]1ccc(/C=C2\C=Cc3ccc(C)cc3N2C)cc1	0	0	0	0	-	-
COc1ccc(C)cc1N(CC(N)=O)S(C)(=O)=O	7.7	0	0	0	0	0
O=[N+]([O-])c1ccccc1CNc1ccc(F)c(Cl)c1	5.9	0	0	0	0	0
Cc1ccc(OCCCN2CCNCC2)c([N+](=O)[O-])c1	0	0	0	0	-	-
Cc1ccc(C)c(-n2c(C)cc(/C=C3/C(=N)N4C=CSC4=NC3=O)c2C)c1	0	0	0	0	-	-
SMILES	GPR151 ag	MITF primary	FBW7 act	TEAD-YAP block	GPR151 confirm	GPR119 counter
Cc1ccc(C)c(N2CCN(C(=O)c3oc(=O)c4ccccc4c3-c3ccccc3)CC2)c1	0	0	0	0	-	-
C/C(=N\NC(=O)c1ccc(CN2c3cccc4cccc(c34)S2(=O)=O)cc1)c1ccco1	0	0	0	0	-	-
CCOc1cc(/C=C2\C(=O)NC(=O)N(c3ccc(Br)c(C)c3)C2=O)ccc1O	5.0	0	0	0	0	0
COc1ccc(OCCCCOc2ccc([N+](=O)[O-])cc2)cc1	0	0	0	0	-	-
CC(C)N(CCNC(=O)c1ccc2nc(Nc3ncccn3)sc2c1)C(C)C	0	0	0	0	-	-
CC(=O)c1c(N2CCCCC2)nc2ccc(Cl)cc2c1-c1ccccc1	0	0	0	0	-	-
O=C(O)C1(c2ccccc2)CCN(S(=O)(=O)c2ccccc2)CC1	0	0	0	0	-	-
CCOc1ccc(-c2cc(=O)c3cc(NC(=O)c4ccccc4Br)ccc3o2)cc1	5.1	0	0	0	0	0
CCOC(=O)c1ccc(NC(=O)C(C)N(c2ccc(C)c(C)c2)S(C)(=O)=O)cc1 (stereo not given)	5.1	0	0	0	0	0
COc1ccc(C(=O)Oc2cc(N)n(S(=O)(=O)c3ccc(C)cc3)n2)cc1OC	6.3	0	0	0	0	0
CCOC(=O)CC(NS(=O)(=O)c1cccc2nsnc12)c1cccc([N+](=O)[O-])c1 (stereo not given)	0	0	0	0	-	-
CCC1CN(CCNC(=O)Cn2ncc3ccccc32)Cc2cc(OC)ccc2O1 (stereo not given)	8.2	0	0	0	0	0
Cc1cccc(Cl)c1OCCOCCNC(C)(C)C	0	0	0	0	-	-
COc1ccc(NC(=O)CSc2nnc(C3CC3)n2Cc2ccccc2)cc1	0	0	0	0	-	-
CCN(CC)CCN1C(=O)c2ccccc2NC1c1ccc2c(c1)OCO2 (stereo not given)	5.3	0	0	0	0	0
Cc1cc2c(cc1C)-c1nc3ccccc3cc1C2=O	0	0	0	0	-	-
Oc1ccc2ccccc2c1/C=N/c1ccccn1	0	0	0	0	-	-
Cc1ccc2nc(Cl)c(C3CC(c4ccc(Br)cc4)=NN3S(C)(=O)=O)cc2c1 (stereo not given)	5.1	0	0	0	0	0
COc1ccc2ccccc2c1CN1CCN(CC(C)(C)C)C(CCO)C1 (stereo not given)	7.7	0	0	0	0	0
O=C(NCCc1ccccc1)c1ccc(OC2CCN(C(=O)C3CC3)CC2)cc1	0	0	0	0	-	-
COc1ccc(C2=N/C(=C/c3cccc4ccccc34)C(=O)O2)cc1Br	0	0	0	0	-	-
O=C(Oc1ccccc1[N+](=O)[O-])c1ccc(F)cc1	5.9	0	0	0	0	0
Cc1ccccc1N1C(=O)c2ccc(C(=O)NN3C(=O)c4ccccc4C3=O)cc2C1=O	0	0	0	0	-	-
O=C(CCCc1ccccc1)Nc1ccc(Br)cc1C(=O)O	5.9	0	0	0	0	0
O=C(Cc1ccccc1)NS(=O)(=O)c1ccc(N=NN2CCCCC2)cc1	7.3	0	0	0	0	0
CN(Cc1nc2ccc(F)cc2[nH]1)C(=O)CC1C(=O)NCCN1Cc1cccc(F)c1F (stereo not given)	0	0	0	0	-	-
